These results are taken from PubChem BioAssay (EPA / NIEHS).

Each structure is given as a SMILES string. The source made the active and inactive calls. The calls were made as follows: active = hit-call score of the fitted dose curve at least 0.9, where 1 is the maximum; inactive = score below 0.9.

Assay [1] is described as follows: ATG_E_Box_CIS: Attagene CIS-FACTORIAL HepG2 Assay for human Enhancer Box (E-box) (AID 2282936). Particulars: HepG2 E-box cis-reporter transcription, actives raise or lower the signal. Summed up:
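Transiently transfected HepG2, endogenous TF-driven reporters, 24 h dosing. Readout: RT-PCR plus capillary electrophoresis of fluorescent reporter fragments. Gain or loss of signal fitted bidirectionally against DMSO baseline.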

Assay [2] in a line: ATG_M_61_CIS: Attagene CIS-FACTORIAL HepG2 Assay for M61 Transcription Factor (Internal Marker) (AID 2282937). To be noted: HepG2 Attagene CIS-FACTORIAL M61 internal marker reporter; actives raise or lower the signal. Summed up:
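Endogenous transcription factor activity in HepG2 is read through transiently transfected cis-element reporter units. After 24 h dosing, RNA undergoes reverse transcription, PCR and primer extension with 6-FAM before capillary electrophoresis; DMSO-referenced bidirectional fit.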

A short description of assay [3]: ATG_EGR_CIS: Attagene CIS-FACTORIAL HepG2 Assay for human Early Growth Response 1 (EGR1) (AID 2282938). Particulars: HepG2 Attagene CIS-FACTORIAL EGR reporter mRNA; actives raise or lower the signal. Put shortly: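 Activity is taken as induction or loss of reporter mRNA versus DMSO, fitted bidirectionally. Transcripts from cis-regulated reporter units in transiently transfected HepG2 were measured after 24 h by RT-PCR with capillary electrophoresis.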

A short description of assay [4]: ATG_M_19_CIS: Attagene CIS-FACTORIAL HepG2 Assay for M19 Transcription Factor (Internal Marker) (AID 2282939). To be noted: HepG2 Attagene CIS-FACTORIAL M19 internal marker reporter; actives raise or lower the signal. Put shortly: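 Internal marker readout, fitted in both directions against DMSO, from HepG2 cells carrying transfected cis-element reporter constructs; RT-PCR and capillary electrophoresis of reporter mRNA after 24 h exposure.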

Assay [5] in a line: ATG_ERE_CIS: Attagene CIS-FACTORIAL HepG2 Assay for Estrogen Response Element (ERE) (AID 2282940). Particulars: HepG2 ERE cis-reporter, Attagene RNA transcript; actives raise or lower the signal. Put shortly: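 After 24 h compound treatment, RNA from transfected HepG2 cells was reverse-transcribed, reporter cDNA PCR-amplified, FAM-labelled, HpaI-cut and resolved by capillary electrophoresis. ERE-driven cis reporter transcripts reflect endogenous factors; gain or loss scored against DMSO.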

The nature of assay [6]: ATG_Ets_CIS: Attagene CIS-FACTORIAL HepG2 Assay for human Erythroblast Transformation Specific (ETS) (AID 2282941). Particulars: HepG2 ETS cis-reporter transcription, actives raise or lower the signal. Summed up: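 Multiplexed reporter transcript profiling: HepG2, 24 h treatment, total RNA to cDNA, PCR, 6-FAM labelling, HpaI cut, capillary electrophoresis. Gain- or loss-of-signal fitted against DMSO.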

For assay [7], the target named is Hepatocyte nuclear factor 3-beta (Homo sapiens) (UniProt Q9Y261). In words: ATG_FoxA2_CIS: Attagene CIS-FACTORIAL HepG2 Assay for human Forkhead box A2 (FOXA2) (AID 2282942). To be noted: HepG2 cis-reporter transcription factor activity, 24 h; actives raise or lower the signal. Put shortly: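 Reporter transcript induction is measured by fluorescence after capillary electrophoresis of RT-PCR products from HepG2 cells exposed 24 h. Cis-regulated reporter units report endogenous factor activity; curves fitted both directions against DMSO.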

Assay [8] in a line: ATG_FoxO_CIS: Attagene CIS-FACTORIAL HepG2 Assay for human Forkhead box O (FoxO) (AID 2282943). Particulars: HepG2 Attagene cis-reporter, FoxO element, mRNA; actives raise or lower the signal. Put shortly:
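HepG2 cells transiently transfected with cis-element-driven reporter units report endogenous FoxO activity. After 24 h chemical exposure, reporter mRNA quantified by RT-PCR, fluorescent labeling, HpaI digestion and capillary electrophoresis; bidirectional fit versus DMSO.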

The nature of assay [9]: ATG_GATA_CIS: Attagene CIS-FACTORIAL HepG2 Assay for human GATA Binding Protein (AID 2282944). To be noted: HepG2 GATA cis-element reporter, Attagene multiplex mRNA; actives raise or lower the signal. Summed up:
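Reporter transcripts from a GATA cis-regulated unit, among multiplexed reporters in transfected HepG2 cells, were measured by RT-PCR with capillary electrophoresis after 24 h dosing. Induction or loss scored relative to DMSO.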

Assay [10] in a line: ATG_GLI_CIS: Attagene CIS-FACTORIAL HepG2 Assay for human Zinc Finger Protein GLI1 (AID 2282945). Particulars: HepG2, Attagene cis-factorial reporter mRNA, GLI element; actives raise or lower the signal. Put shortly:
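Transiently transfected HepG2 cells report endogenous transcription factor activity via cis-element-driven reporter units. After 24 h compound exposure, reporter mRNA was measured by RT-PCR with capillary electrophoresis; bidirectional fitting against DMSO baseline.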

Assay [11] is described as follows: ATG_GRE_CIS: Attagene CIS-FACTORIAL HepG2 Assay for human Glucocorticoid Response Elements (GRE) (AID 2282947). To be noted: HepG2 GRE cis-reporter, Attagene multiplex mRNA; actives raise or lower the signal. Put shortly:
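Read-out: fluorescent reporter-transcript fragments separated by capillary electrophoresis after RT-PCR. Transiently transfected HepG2 cells carrying cis-element-driven reporter units were dosed for 24 h; gain or loss of signal fitted against DMSO control.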

Assay [12] in a line: ATG_M_06_CIS: Attagene CIS-FACTORIAL HepG2 Assay for M06 Transcription Factor (Internal Marker) (AID 2282950). Particulars: HepG2 Attagene CIS-FACTORIAL M06 internal marker reporter; actives raise or lower the signal. Put shortly:
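Serves as a background control readout. Transfected HepG2 exposed to compounds for 24 h, then reporter transcripts quantified by fluorescent RT-PCR and capillary electrophoresis. Both directions fitted against DMSO baseline.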

In assay [13] the target is Hypoxia-inducible factor 1-alpha (Homo sapiens) (UniProt Q16665). In words: ATG_HIF1a_CIS: Attagene CIS-FACTORIAL HepG2 Assay for human Hypoxia Inducible Factor 1 (HIF1A) (AID 2282951). To be noted: HepG2 Attagene cis-factorial HIF1a reporter transcription; actives raise or lower the signal. Put shortly:
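Fluorescence intensity of capillary-separated, 6-FAM-labelled reporter amplicons gives mRNA induction in HepG2 cells carrying transfected cis-promoter reporter units; cells exposed 24 h, responses fitted up or down from DMSO.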

Assay [14] has as its target Hepatocyte nuclear factor 6 (Homo sapiens) (UniProt Q9UBC0). In words: ATG_HNF6_CIS: Attagene CIS-FACTORIAL HepG2 Assay for human Hepatocyte Nuclear Factor 6 (HNF6) (AID 2282952). To be noted: HepG2 Attagene cis-factorial HNF6 reporter transcription; actives raise or lower the signal. Put shortly: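 Activity values derive from bidirectional fitting against DMSO of reporter mRNA levels, measured by capillary electrophoresis of labelled RT-PCR products from HepG2 cells exposed 24 h.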

Assay [15] has as its target Heat shock factor protein 1 (Homo sapiens) (UniProt Q00613). In words: ATG_HSE_CIS: Attagene CIS-FACTORIAL HepG2 Assay for human Heat Shock Transcription Factor 1 (HSE) (AID 2282953). To be noted: HepG2 HSE cis-reporter, Attagene RNA transcription; actives raise or lower the signal. Summed up: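 Endogenous transcription factor activity in transiently transfected HepG2, read as reporter mRNA by RT-PCR with fluorescent capillary electrophoresis after 24 h. Gain or loss of signal fitted versus DMSO baseline.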

Assay [16] is described as follows: ATG_MRE_CIS: Attagene CIS-FACTORIAL HepG2 Assay for human Metal Responsive Element (MRE) (AID 2282954). To be noted: HepG2 MRE cis-reporter transcription, Attagene multiplex; actives raise or lower the signal. Summed up:
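RT-PCR/capillary electrophoresis readout of reporter mRNA, 24 h post-dosing, in HepG2 cells transfected with multiplexed cis-regulated reporter constructs. Gain or loss of signal fitted bidirectionally against DMSO baseline.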

In assay [17] the target is Bile acid receptor (Homo sapiens) (UniProt Q96RI1). In words: ATG_IR1_CIS: Attagene CIS-FACTORIAL HepG2 Assay for human Nuclear Receptor Subfamily 1 Group H Member 4 (NR1H4), IR1 submotif (AID 2282946). To be noted: IR1 reporter transcription, actives raise or lower the signal. Put shortly:
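Fluorescence of capillary-separated, HpaI-digested RT-PCR reporter products gave IR1-element mRNA induction in HepG2 cells 24 h after dosing. Endogenous transcription factors drove the cis-regulated reporters; activity was fitted bidirectionally against DMSO.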

A short description of assay [18]: ATG_ISRE_CIS: Attagene CIS-FACTORIAL HepG2 Assay for human Interferon Regulatory Factor 1 (IRF1) binding to an Interferon-Stimulated Response Element (ISRE) (AID 2282948). To be noted: HepG2 ISRE cis-reporter (Attagene), mRNA transcription readout; actives raise or lower the signal. Summed up: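 Signal reflects induction or loss of ISRE-linked reporter mRNA in transiently transfected HepG2 cells after a 24 h treatment, detected by fluorescent RT-PCR fragments on capillary electrophoresis and normalised to DMSO.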

A short description of assay [19]: ATG_M_32_CIS: Attagene CIS-FACTORIAL HepG2 Assay for M32 Transcription Factor (Internal Marker) (AID 2282949).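 Also: background control marker of the multiplexed CIS panel rather than a real target.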 To be noted: HepG2 Attagene cis-factorial M32 reporter, mRNA; actives raise or lower the signal. Put shortly:
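Transient MRTU transfection of HepG2; 24 h compound treatment; TriZol RNA, oligo(dT) RT, reporter PCR, 6-FAM primer extension, HpaI cut, CE. Gain/loss of signal vs DMSO.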

Heat shock factor protein 1 (Homo sapiens), sequence (Q00613 whole entry, looked up): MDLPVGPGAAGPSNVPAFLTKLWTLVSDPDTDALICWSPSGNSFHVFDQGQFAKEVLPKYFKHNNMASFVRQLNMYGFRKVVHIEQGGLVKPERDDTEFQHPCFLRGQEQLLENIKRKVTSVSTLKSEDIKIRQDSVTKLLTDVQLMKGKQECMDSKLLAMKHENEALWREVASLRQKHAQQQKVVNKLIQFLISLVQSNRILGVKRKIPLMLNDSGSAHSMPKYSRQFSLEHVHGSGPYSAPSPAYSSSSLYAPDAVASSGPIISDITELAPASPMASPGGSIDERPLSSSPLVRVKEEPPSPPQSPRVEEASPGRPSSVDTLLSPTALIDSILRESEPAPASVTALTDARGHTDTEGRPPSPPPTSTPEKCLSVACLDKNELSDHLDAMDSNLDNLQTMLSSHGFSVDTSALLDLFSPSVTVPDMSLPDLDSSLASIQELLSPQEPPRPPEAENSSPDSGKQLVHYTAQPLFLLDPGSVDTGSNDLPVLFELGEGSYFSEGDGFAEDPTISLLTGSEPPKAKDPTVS
Bile acid receptor (Homo sapiens), sequence (Q96RI1 whole entry, looked up): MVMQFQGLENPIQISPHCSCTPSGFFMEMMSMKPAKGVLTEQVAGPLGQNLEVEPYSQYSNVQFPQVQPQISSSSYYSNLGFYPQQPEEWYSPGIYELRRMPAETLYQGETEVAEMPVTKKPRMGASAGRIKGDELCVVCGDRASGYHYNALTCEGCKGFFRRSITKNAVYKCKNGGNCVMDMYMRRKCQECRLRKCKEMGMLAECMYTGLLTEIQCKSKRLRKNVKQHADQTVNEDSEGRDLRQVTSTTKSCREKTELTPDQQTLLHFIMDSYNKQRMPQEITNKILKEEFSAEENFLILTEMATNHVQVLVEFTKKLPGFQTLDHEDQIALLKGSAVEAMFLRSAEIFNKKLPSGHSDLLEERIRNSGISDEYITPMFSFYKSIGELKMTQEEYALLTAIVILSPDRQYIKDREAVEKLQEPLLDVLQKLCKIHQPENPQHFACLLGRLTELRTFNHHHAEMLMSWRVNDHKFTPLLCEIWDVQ
Hepatocyte nuclear factor 3-beta (Homo sapiens), sequence (Q9Y261 whole entry, looked up): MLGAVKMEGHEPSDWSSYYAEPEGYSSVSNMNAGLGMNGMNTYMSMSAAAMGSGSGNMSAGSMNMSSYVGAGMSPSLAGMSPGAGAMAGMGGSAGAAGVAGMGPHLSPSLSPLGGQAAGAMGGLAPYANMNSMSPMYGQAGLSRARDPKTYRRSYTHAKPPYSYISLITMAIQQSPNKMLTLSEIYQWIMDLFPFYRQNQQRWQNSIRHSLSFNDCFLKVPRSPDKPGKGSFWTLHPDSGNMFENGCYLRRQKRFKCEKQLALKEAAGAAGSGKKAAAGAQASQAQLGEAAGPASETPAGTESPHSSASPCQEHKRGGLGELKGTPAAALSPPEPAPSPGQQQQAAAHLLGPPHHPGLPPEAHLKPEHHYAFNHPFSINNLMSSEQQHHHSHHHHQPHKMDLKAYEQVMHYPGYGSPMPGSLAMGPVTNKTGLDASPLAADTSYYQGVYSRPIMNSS
Hepatocyte nuclear factor 6 (Homo sapiens), sequence (Q9UBC0 whole entry, looked up): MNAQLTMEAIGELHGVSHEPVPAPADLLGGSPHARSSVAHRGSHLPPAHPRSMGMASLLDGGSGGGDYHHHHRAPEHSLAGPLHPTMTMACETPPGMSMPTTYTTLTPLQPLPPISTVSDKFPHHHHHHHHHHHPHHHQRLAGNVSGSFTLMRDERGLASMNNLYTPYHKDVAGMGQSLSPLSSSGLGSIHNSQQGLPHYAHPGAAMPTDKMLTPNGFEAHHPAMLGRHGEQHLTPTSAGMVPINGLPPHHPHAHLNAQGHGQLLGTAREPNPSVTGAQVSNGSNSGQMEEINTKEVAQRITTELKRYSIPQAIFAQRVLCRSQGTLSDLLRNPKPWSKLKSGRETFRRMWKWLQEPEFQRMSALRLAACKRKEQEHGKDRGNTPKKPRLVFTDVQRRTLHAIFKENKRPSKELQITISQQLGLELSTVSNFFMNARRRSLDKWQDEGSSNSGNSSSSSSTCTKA
Hypoxia-inducible factor 1-alpha (Homo sapiens), sequence (Q16665 whole entry, looked up): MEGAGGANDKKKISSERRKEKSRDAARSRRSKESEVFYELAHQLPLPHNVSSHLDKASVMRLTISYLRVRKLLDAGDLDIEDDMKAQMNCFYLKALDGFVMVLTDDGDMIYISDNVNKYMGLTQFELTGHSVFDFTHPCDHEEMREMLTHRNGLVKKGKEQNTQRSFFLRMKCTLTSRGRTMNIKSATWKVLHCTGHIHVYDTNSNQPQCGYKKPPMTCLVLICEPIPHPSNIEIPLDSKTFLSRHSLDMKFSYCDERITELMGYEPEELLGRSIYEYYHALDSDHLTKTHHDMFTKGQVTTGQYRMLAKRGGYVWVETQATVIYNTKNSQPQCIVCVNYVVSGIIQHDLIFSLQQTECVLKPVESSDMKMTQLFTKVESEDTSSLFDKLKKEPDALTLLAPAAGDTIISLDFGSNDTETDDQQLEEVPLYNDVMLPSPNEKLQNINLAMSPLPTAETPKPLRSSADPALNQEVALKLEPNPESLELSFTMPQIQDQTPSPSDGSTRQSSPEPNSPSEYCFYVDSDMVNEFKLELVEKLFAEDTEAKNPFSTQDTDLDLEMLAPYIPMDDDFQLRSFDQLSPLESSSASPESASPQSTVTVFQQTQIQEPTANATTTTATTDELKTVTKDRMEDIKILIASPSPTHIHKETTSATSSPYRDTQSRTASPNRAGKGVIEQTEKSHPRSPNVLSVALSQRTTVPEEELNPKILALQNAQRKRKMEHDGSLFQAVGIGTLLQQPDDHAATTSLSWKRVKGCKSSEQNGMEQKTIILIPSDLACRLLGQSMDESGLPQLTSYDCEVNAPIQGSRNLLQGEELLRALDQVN

`NC(=O)Nc1ccccc1`: the result in [1], in assay [2], in assay [3], in [4], in [5] and in assay [6] was inactive. Further, the result in assay [7], in assay [8], in [9], in assay [10], in assay [11] and in [12] was inactive. Further, the result in [13], in [14], in assay [15] and in assay [16] was inactive.
Turning to `Cc1cc(=O)[nH]c(=O)[nH]1`, the outcome in assay [1], in assay [2], in assay [5], in [6], in [7] and in [8] was inactive. The molecule was called inactive in [9], in assay [10], in assay [17], in assay [11], in assay [18] and in [19]. Moreover, the call in assay [12], in [14], in assay [15] and in assay [16] was inactive.
On to `CC(C)[N+](C)(CCOC(=O)C1c2ccccc2Oc2ccccc21)C(C)C`, for which the result in [2], in [3], in [4], in assay [5], in assay [6] and in assay [7] was inactive. In addition, the result in [8], in [9], in assay [10], in [17], in assay [11] and in assay [18] was inactive. Further, the call in assay [19], in [12], in assay [14], in assay [15] and in assay [16] was inactive.
One may read the AC50 as the midpoint of the concentration-response curve, whichever way the signal moves. Regarding `CC(C)(C)NC(=O)[C@H]1CC[C@H]2[C@@H]3CC[C@H]4NC(=O)C=C[C@]4(C)[C@H]3CC[C@]12C`, the call in assay [2], in assay [3], in assay [4], in [5], in assay [6] and in assay [7] was inactive. For the same molecule, the result in [8], in [9], in [10], in assay [17], in assay [11] and in [18] was inactive. In addition, the result in [19], in assay [12], in [14] and in assay [15] was inactive. The AC50 in assay [16] was 68.3 µM (active).
Take `CC(CCC(=O)O)(c1ccc(O)cc1)c1ccc(O)cc1`: the result in assay [1], in assay [2], in assay [3], in assay [4], in assay [6] and in assay [7] was inactive. The molecule was called inactive in [8], in assay [9], in assay [10], in assay [17], in [11] and in assay [18]. Also, the molecule was classed as inactive in assay [12], in assay [14], in [15] and in assay [16]. In addition, the AC50 in assay [5] is 50.4 µM (active).
